G9a block: blocks human histone lysine methyltransferase G9a | G9a H3K9 monomethylation, AlphaScreen, 2 h | Q96KQ7 | Potency, µM (doses to about 102 µM), inactives show at the highest dose activity, negative = inhibition, usual class: inhibitors | 8.8% of 350,000 active; note: % is set by controls: 0 for no effect and ±100 for the full control effect; nearly all actives have a fitted effect of over 75% in size
Target sequence (Q96KQ7 913-1193 limits assumed): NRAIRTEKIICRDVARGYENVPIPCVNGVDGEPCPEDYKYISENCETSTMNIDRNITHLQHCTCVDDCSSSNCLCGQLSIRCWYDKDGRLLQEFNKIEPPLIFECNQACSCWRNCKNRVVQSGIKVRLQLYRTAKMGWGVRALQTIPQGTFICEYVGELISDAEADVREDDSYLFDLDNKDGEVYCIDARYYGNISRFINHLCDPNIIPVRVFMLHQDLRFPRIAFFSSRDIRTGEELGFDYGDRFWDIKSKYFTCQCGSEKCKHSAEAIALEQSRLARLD
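Compounds were preincubated with 20 nM G9a for 15 min, after which biotinylated H3K9 peptide (500 nM) and SAM (20 uM) started a 2 h room-temperature reaction. Monomethylated product was quantified by antibody-based AlphaScreen chemiluminescence.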
JMJD2A Tudor inh: blocks the human JMJD2A Tudor domain | AlphaScreen JMJD2A-Tudor / H3K4me3 peptide binding | O75164 | Potency, µM (highest dose often 114 µM), for the others: at the highest dose activity change, negative = inhibition, most hits filed as inhibitors | 4.4% of 390,000 active; note: % is set by controls: 0 for no effect and ±100 for the full control effect; nearly all actives have a fitted effect of over 50% in size
HP1b binding inh: blocks HP1-beta chromodomain binding to methylated histone tails. P83916. AlphaScreen HP1-beta / biotin-H3K9me3 peptide binding. Potency, µM (top dose mostly 114 µM), for the others: at the top dose activity change, negative = inhibition, actives largely listed as inhibitors. 0.56% of 390,000 active; note: nearly all actives have a fitted effect of over 70% in size
Target sequence (P83916 whole entry, looked up): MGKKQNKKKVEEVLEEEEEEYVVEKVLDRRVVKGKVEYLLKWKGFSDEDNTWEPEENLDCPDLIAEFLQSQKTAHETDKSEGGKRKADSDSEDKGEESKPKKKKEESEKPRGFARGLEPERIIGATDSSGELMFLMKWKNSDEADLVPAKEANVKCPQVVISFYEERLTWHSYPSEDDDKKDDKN
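Compound inhibition of the preformed complex between 50 nM HP1-beta and 50 nM biotinylated H3K9me3 peptide was read by AlphaScreen. Buffer was PBS pH 7.4 with 0.01% Tween-20. Incubations ran 30 min at room temperature, with 10 ug/mL donor/acceptor beads.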
TDP1 block: TDP1 (human) enzyme inhibition | recombinant TDP1, AlphaScreen DNA substrate cleavage | Q9NUW8 | AID 485290 | 0.28% of 350,000 active | Potency, µM (titrated, usually from 130 µM), without a hit: at the top dose activity change, negative = inhibition, usual class: inhibitors; note: % is set by controls: 0 for no effect and ±100 for the full control effect; nearly all actives have a fitted effect of over 40% in size
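Signal: AlphaScreen proximity between streptavidin donor and anti-FITC acceptor beads on intact substrate. Reaction: Tdp1 1 nM, substrate 15 nM final, 5 min RT after 15 min compound preincubation.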
Sfp inh: blocks B. subtilis Sfp PPTase activity; Potency, µM, without a hit: largest response in the series, negative = inhibition, hits mostly inhibitors; AID 1490; 3.5% of 310,000 active; Biochemical Sfp PPTase activity, qHTS; Q9F4F7;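 note: the enzyme is Sfp with the accession as filed and its product quenches rhodamine fluorescence; 0% = enzyme reaction without inhibitor and -100% = no enzyme wells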
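Fluorescence-quenching assay: 15 nM Sfp-PPTase preincubated 15 min at room temperature with compound, then 5 uM rhodamine-CoA and 12.5 uM BHQ-2-labelled YbbR peptide added. Fluorescence (ex 525/em 598 nm) read at start and after 30 min; difference gives rate.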
BAZ2B inh: inhibitors of human BAZ2B bromodomain; AlphaScreen BAZ2B-H3K14Ac peptide displacement; Potency, µM (titrated, usually from 114 µM), inactives show at the top dose activity change, negative = inhibition, usual class: inhibitors; 4.4% of 360,000 active; note: % is set by controls: 0 for no effect and ±100 for the full control effect; nearly all actives have a fitted effect of over 60% in size
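AlphaScreen displacement: compounds (up to 110uM) incubated 30 min at room temperature with a preformed 50 nM BAZ2B/50 nM biotinylated H3K14Ac peptide complex in PBS pH 7.4 with Tween-20. Donor and acceptor beads at 10 ug/mL final added, 20 min light-protected before reading.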
The depositor's hits bear a star; ? = inconclusive; nt = not tested or not shown; [ ] = dose if it differs, or a comment. Most compounds without a hit are left out; they make up all but 12% or so of the library. Calls come from the whole dose curve; as a rule, active = well fitted curve in the direction sought with a large enough effect; inconclusive = small, poorly fitted or top-dose-only effect, or another doubt; inactive = no such curve, though single readings can be large; an effect the other way counts as inactive or inconclusive. Potency is the fitted concentration of half-maximal effect.

SMILES	G9a block	JMJD2A Tudor inh	HP1b binding inh	TDP1 block	Sfp inh	BAZ2B inh
Cc1ccc(NS(=O)(=O)c2cc(NC(=O)C(C)Oc3ccccc3)ccc2C)c(C)c1 (centres undefined)	14%[59 µM]	-25%	26%	0%	-16%	-36%
COc1ccc(OC)c(NC(=O)c2c(NCc3ccc(OC)c(OC)c3)sc3c2CCC3)c1	?	?	-6%	5%	nt	-22%
CCc1ccc(C(=O)NNc2ccc(F)cc2F)cc1	-124%[59 µM]	?	-3%	nt	7%	-14%
Cc1noc(NS(=O)(=O)c2ccc(N/C=C\C(=O)c3ccc4c(c3)OCO4)cc2)c1C	-20%[12.7 µM]	-32%	-6%	6%	-24%	?
CCc1ccccc1N(CC(=O)N1CCCC1)S(C)(=O)=O	6%	9%	39%	3%	12%	4%
N#C/C(=N\Nc1cccc([N+](=O)[O-])c1)C(=O)c1ccc(Br)cc1	45µM*	40µM*	?	11%	-6%	40µM*
O=S(=O)(NCC(c1cccs1)S(=O)(=O)c1ccccc1)c1ccc(F)cc1 (centres undefined)	-3%[59 µM]	-5%	43%	5%	nt	4%
CC1CC(C)CN(C(=O)C(C)N(C)CC(=O)Nc2ccc(Cl)cc2)C1 (centres undefined)	50µM*	7.9µM*	?	-5%	?	45µM*
CC(=O)Nc1ccc2c(c1)nc1n2CCN(C2CCCCC2)C1	10µM*	-29%	-3%	3%	8%	?
COc1ccc(NC(=O)Cc2cccc3ccccc23)cc1	nt	-7%	35%	2%	1%	?
O=C(CCSc1ccccc1)NCCSCc1ccco1	9%	-20%[57.1 µM]	13%	5%	50µM*	5%
Cc1csc(CNc2ncnc3cc(-c4ccc5c(c4)OCO5)ccc23)n1	nt	56µM*	nt	0%	nt	nt
O=C1C=C(Nc2ccc(O)cc2)CC(c2ccco2)C1 (centres undefined)	?	-33%	3%	3%	9%	-4%
COc1cc2cc(C#N)c(SCC(=O)N3CCOCC3)nc2cc1OC	?	-6%	37%	2%	13%	7%
Cc1coc2c1c(C)cc1oc(=O)c(CC(=O)N[C@@H](CC(C)C)C(=O)O)c(C)c12	50µM*	-29%	18%	nt	2%	2%
Cc1cc(O)c(/C=N/Nc2ccc(Cl)cc2)c(=O)o1	8.9µM*	?	-14%	10%	79µM*	2%[57.1 µM]
COc1ccc(/C=N/NC(=O)c2ccccc2O)cc1Cn1cc([N+](=O)[O-])cn1	10%	-6%[11.4 µM]	29%	5%	-14%	-4%
COc1ncc2nc(-c3cccs3)c(=O)n(-c3ccccc3)c2n1	-3%[12.7 µM]	nt	nt	nt	-28%	nt
S=C(NCCCc1cnc[nH]1)NCCCN(Cc1ccc(Cl)cc1)c1ccc(Br)cn1	nt	50µM*	nt	nt	nt	nt
NC(C(=O)O)c1cccc(O)c1 (centres undefined)	43%[59 µM]	nt	nt	1%	5%	nt
Cc1cc2ccccn2c1C(C[N+](=O)[O-])c1ccc(N(C)C)cc1 (centres undefined)	10µM*	11µM*	?	10%	-20%	8.9µM*
CCOC(=O)Nc1ccc(N2CCOCC2)c(S(=O)(=O)Nc2ccc(Cl)cc2)c1	nt	-29%	-21%	0%	nt	nt
CCCCNC(=S)NCCCc1cnc[nH]1	nt	-18%	nt	nt	nt	nt
CCOc1ccc(S(=O)(=O)N2CCC(C(=O)Nc3cc(S(C)(=O)=O)ccc3Cl)CC2)cc1	32%[12.7 µM]	-23%	41%	0%	nt	10%
Cc1cc(/C=C2\SC(=S)N(C)C2=O)c(C)n1-c1cccc(O)c1	-28%	-21%[11.4 µM]	2%	nt	?	-32%
SMILES	G9a block	JMJD2A Tudor inh	HP1b binding inh	TDP1 block	Sfp inh	BAZ2B inh
CCCNC(=S)NCCN1CCCCC1	8.9µM*	40µM*	-27%	2%	?	?
CC(=O)N1CCc2cc(S(=O)(=O)Nc3cccc(C(F)(F)F)c3)ccc21	6%	89µM*	9%	4%	7%	3%
Cc1nnc(NC(=O)c2ccccc2-c2ccccc2C(=O)O)s1	nt	-2%	3%	nt	-14%	-13%
Cc1ccc(NC(=O)CN2C(=O)N/C(=C/c3cc(C)n(-c4cccc(C(=O)O)c4)c3C)C2=O)cc1	13µM*	?	?	nt	?	22µM*
O=C(O)C1Nc2ccccc2C2C=CCC12 (centres undefined)	nt	3.5µM*	11µM*	nt	nt	nt
CC(=O)c1ccc(O)c(CSC2=NCCS2)c1	-3%	-6%	7%	1%	9%	-20%
CCOc1ccc(C(=O)Nc2c(C(=O)Nc3ccccc3F)oc3ccccc23)cc1OCC	-11%[59 µM]	-6%	28%	-1%	nt	-15%
COc1ccc(C(=O)Nc2ccccc2C(=O)NC(Cc2ccc(O)cc2)C(=O)NNC(=O)c2ccncc2)cc1 (centres undefined)	1.4µM*	-12%	20%	2%	-3%	?
Oc1ccc(NC(=S)Nc2ccc(O)cc2)cc1	50µM*	-19%	31%	1%	45µM*	-8%
CCOc1ccc(Nc2oc(-c3ccc(COc4ccccc4C)o3)nc2C#N)cc1	-34%[59 µM]	-28%	30%	6%	nt	?
CC1CC(=O)N(C)c2cc([N+](=O)[O-])ccc2N1 (centres undefined)	?	-28%	32%	3%	14%	0%
CCC(=O)NC(=S)NNC(=O)c1ccc(NC(=O)c2ccccc2)cc1	7.1µM*	?	32%	8%	-24%	-23%
COc1cccc(CNc2ccccn2)c1O	-2%[0.501 µM]	-18%	26%	nt	15%	3%
CCOC(=O)c1c(NC(=O)COc2cccc(C(F)(F)F)c2)sc2c1CCCCC2	5.6µM*	-15%	-21%	-10%[12.3 µM]	nt	-7%
CC(C)(C)c1ccccc1OCCOCCNCc1ccccc1	14µM*	22µM*	?	nt	-27%	79µM*
COc1ccc(CN2CC(=O)N(c3cc(Cl)ccc3OC)C2=S)cc1OC	?	-20%	-12%	nt	-18%	-23%
O=C(NNC(=S)NC(=O)c1ccccc1[N+](=O)[O-])c1ccccc1O	-38%	89µM*	29%	9%	23%	?
COc1cccc(/C=N/Nc2ccc(S(=O)(=O)O)cc2)c1O	2.2µM*	-15%	27%	?	?	?
CCn1c(-c2cc(Cl)ccc2OC)n[nH]c1=S	5.6µM*	7.1µM*	20%	2%	-5%	0%
Cc1ccc(F)cc1NC(=O)CSCc1nc2sc(C)c(C)c2c(=O)[nH]1	40µM*	-22%	12%	-13%	nt	-2%
